ATXN2 expr inh = reduces ATXN2 reporter expression in HEK-293 cells | HEK-293 ATXN2-luciferase reporter, luminescence, 24 h | Potency, µM (top dose mostly 57 µM), inactives show at the top dose activity change, negative = inhibition, usual class: inhibitors | 360,000 compounds, 0.72% hits | AID 1745845; further: on the % scale 0 is the no-effect control and ±100 the full control effect; nearly all actives have a fitted effect of over 55% in size
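qHTS (up to 57 uM final) was run with 24 h compound exposure of reporter cells at 37 °C. Each well was multiplexed: SteadyGlo luminescence measured ATXN2-luciferase expression after a fluorogenic Gly-Phe-AFC viability readout (25 uM final).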
Apoferritin bind = binds horse apoferritin like a general anesthetic; apoferritin/1-aminoanthracene competitive binding, fluorescence; P02791; 350,000 compounds, 0.074% hits; Potency, µM (doses to about 77.5 µM), for the others: at the top dose activity change, negative = displacement, actives largely listed as inhibitors; AID 485281; further: on the % scale 0 is the no-effect control and ±100 the full control effect; nearly all actives have a fitted effect of over 20% in size
Target sequence (P02791 2-175 limits assumed): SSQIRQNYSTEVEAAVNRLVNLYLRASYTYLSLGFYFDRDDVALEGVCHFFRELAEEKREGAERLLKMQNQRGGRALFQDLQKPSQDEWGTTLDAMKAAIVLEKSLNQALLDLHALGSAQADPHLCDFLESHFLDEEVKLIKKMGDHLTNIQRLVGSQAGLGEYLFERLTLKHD
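Steps: apoferritin (10 uM) was premixed with half-saturated 1-AMA in PBS, compounds were pin-transferred, plates stood 10 min at room temperature, fluorescence was read at 380/535 nm, and curves were fitted with a Hill equation.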
TGFb SMAD3 inh = blocks TGF-b signaling. AID 588855. Potency, µM (doses to about 46.1 µM), inactives show at the top dose activity, negative = inhibition, actives largely listed as inhibitors. 410,000 compounds, 1.2% hits. HepG2 CAGA-GFP TGF-b/SMAD3 reporter, GFP fluorescence, 18 h; TGF-beta stimulated, 500 pg/mL final; further: on the % scale 0 is the no-effect control and ±100 the full control effect; nearly all actives have a fitted effect of over 65% in size
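Inhibition was scored as loss of TGF-beta-induced (500 pg/mL final, 18 hours, 37 degrees C) GFP in HEPG2 cells carrying a CAGA-GFP reporter, in DMEM with 1% FBS. Well GFP was summed per cell; Activity was normalised to unstimulated and stimulated DMSO wells, then concentration-response fitting.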
HepG2 tox-1 = HepG2 cytotoxicity, counter-screen for TGF-b inhibitors; 410,000 compounds, 0.76% hits; HepG2 CAGA-GFP viability, ATP luminescence, 18 h; AID 588856; Potency, µM (top dose mostly 46.1 µM), for the others: at the highest dose activity change, negative = cytotoxicity, most hits filed as cytotoxic
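CellTiter-Glo luminescence gave cytotoxicity after 18 hours at 37 degrees C. The cells were HepG2 CAGA-GFP in 1% FBS DMEM, stimulated with 500 pg/mL TGF-beta after compound addition. %Activity was normalised to no-cell wells (complete cell-killing) and DMSO (no toxicity), and curves were fitted and classified.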
ATXN viability = cell viability loss in ATXN counter-screen. S2 cells (HEK-293 line with an ATXN2-luciferase reporter) viability, CellTiter-Fluor protease fluorescence, 24 h. Potency, µM (series often up to 56.7 µM), usual class: cytotoxic. 400,000 compounds, 0.49% hits. AID 651635; further: nearly all actives have a fitted effect of over 40% in size
TGFb confirm = confirmation of TGF-b signaling inhibitors in HepG2 reporter cells | shares compounds with TGFb SMAD3 inh | HepG2 CAGA-GFP TGF-b reporter, GFP fluorescence, 18 h; cells stimulated with TGF-beta, 500 pg/mL | Potency, µM (doses to about 46.1 µM), inactives show top-dose activity, negative = inhibition, usual class: inhibitors | 1,600 compounds, 63% hits | AID 720534; further: on the % scale 0 is the no-effect control and ±100 the full control effect; nearly all actives have a fitted effect of over 65% in size
HepG2 tox-2 = HepG2 cytotoxicity, TGF-b inhibitor counterscreen; shares compounds with TGFb SMAD3 inh; HepG2 CAGA-GFP viability, ATP luminescence, 18 h; cells stimulated with TGF-beta, 500 pg/mL; Potency, µM (series often up to 46.1 µM), without a hit: at the top dose activity, negative = cytotoxicity, usual class: inhibitors; AID 720535; 1,600 compounds, 27% hits; further: on the % scale 0 is the no-effect control and ±100 the full control effect; nearly all actives have a fitted effect of over 70% in size
TGFb CCL64 inh = blocks TGF-b signaling in CCL64 reporter cells; shares compounds with TGFb SMAD3 inh; CCL64 CAGA-GFP reporter, TGF-b stimulated, GFP fluorescence, 18 h; Potency, µM (highest dose often 46.1 µM), for the others: at the top dose activity, negative = inhibition, hits mostly inhibitors; 1,600 compounds, 41% hits; AID 720536; further: nearly all actives have a fitted effect of over 65% in size
COP TGFb inh = TGF-b inhibition validated with COP promoter; AID 720537; shares compounds with TGFb SMAD3 inh; 1,600 compounds, 3% hits; Potency, µM (series often up to 46.1 µM), for inactives: top-dose activity, negative = inhibition, actives largely listed as inhibitors; HepG2 COP-GFP TGF-b reporter, GFP fluorescence, 18 h; cells stimulated by added recombinant TGF-beta; further: nearly all actives have a fitted effect of over 70% in size
The depositor's hits bear a star; i = inactive; ? = inconclusive; . = not tested or not shown; [ ] = remark or other dose. Compounds with a hit are over-represented: about 2.4% of the library has one in this group of screens. The call rests on the fitted dose curve; in most records, active means well fitted curve in the direction sought with a large enough effect; inconclusive means small, poorly fitted or top-dose-only effect, or another doubt; inactive means no such curve, though single readings can be large; an effect the other way counts as inactive or inconclusive. Potency means the concentration at half of the fitted maximal effect.

SMILES | ATXN2 expr inh | Apoferritin bind | TGFb SMAD3 inh | HepG2 tox-1 | ATXN viability | TGFb confirm | HepG2 tox-2 | TGFb CCL64 inh | COP TGFb inh
CC(NC1=CC(=O)c2cccnc2C1=O)C(O)c1ccccc1 (stereo not given) | ? | . | 5.01µM* | 5.01µM* | ? | 5.8µM* | 5.17µM* | ? | 13µM*
COc1ccc2[nH]c(CCc3nc4c(OC)c(OC)ccc4[nH]3)nc2c1OC | . | . | 7.5% | 3.1% | . | . | . | . | .
COc1cccc(-c2cnc3c(NC=O)cc(-c4cccc(NC(C)=O)c4)cn23)c1 | -38.9% | . | 7.08µM* | -2.7% | i | 5.8µM* | ? | 14.6µM* | 56.4%
Cc1oc2cc(Br)c(O)c(Br)c2c1-c1ccccc1 | 168.3% | -12.2% | 10µM* | -66.1% | i | ? | -16.8% | ? | 18.9%
O=C(Nc1ccccc1Cl)c1ccc([N+](=O)[O-])o1 | -13.1% | -10.4% | ? | -81.4% | i | . | . | . | .
OC1(c2cccnc2)CCN(Cc2ccc3c(c2)CN(Cc2cccc(F)c2F)CCO3)CC1 | . | . | . | . | i | . | . | . | .
CCCN1CCN(CCNC(=O)Nc2ccccc2OCC)CC1 | 8.1% | -3.1% | 33.7% | 0.8% | i | . | . | . | .
CC(C)(C)NS(=O)(=O)c1cccc(S(=O)(=O)c2cccc(S(=O)(=O)NC(C)(C)C)c2)c1 | -21.4% | -22.0% | 12.6µM* | -10.7% | i | 14.6µM* | ? | -23.4% | 10.9%
Cc1ccccc1N1CCN(S(=O)(=O)c2nnc(NC(=O)c3ccco3)s2)CC1 | -6.2% | -11.2% | -7.7% | 2.2% | i | . | . | . | .
Cc1ccc2nc(-c3ccco3)c(CC3CCCCC3)n2c1 | -35.7% | . | 10µM* | -32.1% | . | ? | ? | 20.6µM* | 16.3%
COc1ccc(Cl)cc1NC(=O)CN1c2ccccc2CC1C (stereo not given) | -17.8% | -3.1% | ? | -40.2% | i | ? | -21.0% | ? | 28.3%
Cc1ccc(OCCNC(=O)[C@H]2O[C@@H](n3cnc4c(N)ncnc43)[C@H](O)[C@@H]2O)cc1C | -27.7% | . | ? | -20.8% | i | ? | -9.9% | -1.8% | -20.4%
O=c1[nH]c2ccccc2cc1-c1nnn(-c2ccc(Cl)c(Cl)c2)n1 | -1.5% | . | ? | -17.1% | i | -3.5% | 6.7% | 6.8% | 2.0%
Cc1ccc(CNC(=O)CSc2nc3n[nH]c(C)c3c(=N)n2-c2ccccc2Cl)cc1 | . | -4.7% | ? | -19.0% | . | . | . | . | .
COc1ccc(C(=O)NN(C)c2nc(C(F)(F)F)nc3ccccc23)cc1 | 26.7% | -23.5% | ? | -22.8% | ? | ? | -16.5% | ? | -15.0%
Cc1onc(-c2ccc(Br)cc2)c1C(=O)Nc1ccc(Br)cc1F | 42.5% | 38.3% | -5.8% | -5.1% | i | . | . | . | .
COc1ccccc1CNS(=O)(=O)c1ccc(S(=O)(=O)NC2CC2)cc1 | 0.8% | 12.0% | ? | 8.2% | i | . | . | . | .
COc1ccccc1-c1ccnc(-n2ncc(C(=O)NC(C)(C)CO)c2C2CC2)n1 | . | . | . | . | i | . | . | . | .
CC(=O)c1cccc(N=c2scc(-c3ccc(S(=O)(=O)N4CCOCC4)cc3)n2CCO)c1 | -38.5% | -11.0% | ? | -36.5% | i | 1.0% | -28.7% | ? | 7.7%
O=C(NCc1cccc(Cl)c1)c1cc2ccc3cccnc3c2[nH]1 | . | 0.2% | -7.3% | -15.8% | . | . | . | . | .
CN(C)c1nc(N/N=C/c2ccccc2O)nc(Nc2ccc(F)cc2)n1 | ? | -5.9% | 12.6µM* | -23.9% | i | 14.6µM* | ? | ? | -2.4%
COc1ccc(C2NN=C(c3c[nH]c4ccccc34)C2O)cc1 (stereo not given) | . | -11.6% | ? | -25.2% | i | . | . | . | .
COc1ccc(C[C@@H]2CN3C(=NC[C@@H]3Cc3ccc(O)cc3)N2C[C@H](C)NC(=O)CCC2CCCCC2)cc1 | -36.1% | -12.0% | 12.6µM* | -21.7% | ? | -86.1% | ? | ? | 106.2%
Cc1cnc(C)c(-c2cccc3c2OC(CNC(=O)C[C@@H]2C[C@@H](C)NC(=S)N2)C3)n1 (stereo not given in full) | . | . | . | . | i | . | . | . | .
COc1ccc(Nc2nnc(-c3ccc(N4CCOCC4)c([N+](=O)[O-])c3)c3ccccc23)cc1 | 3.8% | -21.3% | ? | 3.6% | i | 4.11µM* | 1.8% | ? | 22.8%
SMILES | ATXN2 expr inh | Apoferritin bind | TGFb SMAD3 inh | HepG2 tox-1 | ATXN viability | TGFb confirm | HepG2 tox-2 | TGFb CCL64 inh | COP TGFb inh
COc1ccc(-n2cc(-c3ccccc3)c3c(NC4CCCC4)ncnc32)cc1 | . | 50.1% | ? | -56.3% | . | . | . | . | .
CCN(CC)CCNC(=O)c1ccc(NC(=O)c2cccc(S(=O)(=O)N3CCc4ccccc43)c2)cc1 | -16.2% | . | ? | -47.8% | i | . | . | . | .
Cc1csc2c(N3CCN(C(=O)c4ccc(C(C)(C)C)cc4)CC3)ncnc12 | . | -3.4% | 11.2µM* | -37.7% | i | 9.2µM* | -21.0% | ? | 11.2%
CC(=O)NC(Cc1ccccc1F)C(=O)NC1CCN(C(=O)Nc2ccc(C)cc2)CC1 (stereo not given) | 1.7% | -0.8% | ? | 0.8% | i | . | . | . | .
O=C(COc1ccc(C(=O)NCCN2CCOCC2)cc1)Nc1cccc(C(F)(F)F)c1 | -7.0% | . | 0.7% | -41.8% | i | . | . | . | .
CC(=O)c1ccc(-c2cnc3c(NC=O)cc(-c4ccc(C(=O)N5CCOCC5)cc4)cn23)cc1 | -25.9% | . | ? | -5.0% | i | ? | ? | ? | 56.6%
Cc1cccc(C)c1NC(=O)CCCSc1nnc(-c2ccc(F)cc2)n1-c1ccccc1 | -4.8% | -18.0% | 7.94µM* | -36.6% | i | ? | -24.8% | ? | 18.2%
O=C(Nc1cccc(NC(=O)c2cccs2)c1)c1ccc([N+](=O)[O-])o1 | ? | ? | 5.62µM* | 22.4µM* | ? | 5.17µM* | 20.6µM* | 11.6µM* | ?
CCOc1ccc(C=C2SC(=O)N(CCN)C2=O)cc1 | . | -5.0% | . | . | . | . | . | . | .
O=C(Cn1cnc2sc3c(c2c1=O)CCCC3)NCC(=O)Nc1ccc(F)cc1F | -0.7% | -16.3% | -0.8% | -11.5% | i | . | . | . | .
